D2 PAM-1 = positively modulates the human D2 dopamine receptor allosterically; P14416; HEK293 T-REx D2, calcium flux, EC20 dopamine potentiation; potentiation, % at 10 µM; hit rate 0.34% among 340,000; AID 485347;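 active = potentiation over 3 SD above the plate norm, cut at about 30% in these data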; note: 0% is about no effect
Target sequence (P14416 whole entry, looked up): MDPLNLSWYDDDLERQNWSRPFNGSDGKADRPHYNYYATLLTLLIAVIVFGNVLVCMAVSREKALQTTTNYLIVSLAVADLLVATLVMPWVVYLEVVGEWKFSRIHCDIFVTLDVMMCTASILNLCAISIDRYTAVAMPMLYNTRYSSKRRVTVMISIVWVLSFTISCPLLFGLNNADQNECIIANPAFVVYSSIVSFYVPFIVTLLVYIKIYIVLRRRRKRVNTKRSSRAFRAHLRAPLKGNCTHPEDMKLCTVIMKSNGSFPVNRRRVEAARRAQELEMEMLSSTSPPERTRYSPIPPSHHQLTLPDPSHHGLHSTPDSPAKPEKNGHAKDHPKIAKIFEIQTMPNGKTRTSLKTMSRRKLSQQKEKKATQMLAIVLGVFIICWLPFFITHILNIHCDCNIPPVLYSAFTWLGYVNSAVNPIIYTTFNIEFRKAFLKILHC
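Tetracycline-induced HEK293 T-REx cells force-coupled to calcium signalling expressed D2; compounds were pin-added after a 10 s baseline, read kinetically 180 s, then an EC20 dopamine challenge followed with a further 180 s calcium read.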
D2 ag-1 = human D2 receptor agonism in beta-arrestin assay; hit rate 0.084% among 360,000; P14416; DiscoveRx PathHunter D2 beta-arrestin, luminescence, 90 min; 100% = 57 uM dopamine signal; activation, % (no concentration beside the values); in the data active = activation above about 40%; inconclusive = between about 15% and that limit
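DiscoveRx PathHunter D2 beta-arrestin cells (2,100/well) attached overnight, then compound-stimulated 90 min at 37 C in HBSS/10 mM HEPES/0.1% Tween-20 buffer; beta-galactosidase complementation read by luminescence after 1 h at ambient temperature. Dopamine 57 uM final (EC100) as control.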
D2 antag = antagonizes the human D2 dopamine receptor; HEK293 TREx D2 cells, calcium flux, dopamine EC80; hit rate 2% among 340,000; inhibition, % at 10 µM; P14416; in the data active = inhibition above about 30%; inactive = below that, where a call was filed; note: 0% is about no effect
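Measurement of antagonist activity uses fluorescent calcium dye in inducible HEK293 T-REx D2 cells: 10 s baseline, compound addition with 180 s read, EC80 dopamine addition with a further 180 s read.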
D2 ag-2 = D2 dopamine receptor (human) agonism; P14416; HEK293 T-REx D2 cells, calcium flux agonist mode; activation, % at 2 µM; hit rate 0.53% among 340,000; AID 485358;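 active = activation over 3 SD above normal in the single-dose calcium agonist read, cut at about 30% in these data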; note: 0% is about no effect
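Agonism scored from kinetic calcium signal (1 read/sec, 180 s) following compound pin transfer, after a 10 s baseline. Cells: HEK293 Trex line expressing inducible D2 receptor coupled to calcium, dye-loaded after overnight culture at 30 C.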
D2 PAM-2 = human D2 receptor positive allosteric modulation; DiscoveRx D2 beta-arrestin cells, luminescence, 90 min; 100% = 57 uM dopamine signal; potentiation, % (concentration not given with the values); AID 624464; hit rate 0.23% among 360,000; P14416; in the data active = potentiation above about 50%; inconclusive = mostly about 30% to 49%
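PathHunter D2 cells, attached overnight at 37 deg C, received compound in DMSO plus dopamine at EC20 (50 nM final) for 90 min at 37 deg C. Beta-arrestin recruitment was read as luminescence after 1 h with detection reagent at ambient temperature.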
D3 arrestin ag = D3 receptor agonism confirmed, beta-arrestin readout; shares compounds with D2 ag-2; DiscoveRx D3 beta-arrestin cells, luminescence, 90 min; Potency, µM (doses to about 76.9 µM), without a hit: at the top dose activation, actives largely listed as activators; hit rate 4% among 2,300; AID 720506;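 note: potency is the fitted concentration of half-maximal effect; 100% = dopamine control response; nearly all actives have a fitted effect of over 70% in size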
D2 ag-3 = D2 receptor agonism, beta-arrestin counterscreen. hit rate 5.9% among 2,300. Potency, µM (highest dose often 76.9 µM), for the others: top-dose activation, most hits filed as activators. AID 720507. DiscoveRx PathHunter D2 beta-arrestin, luminescence, 90 min; response scale: percent relative to full dopamine signal. shares compounds with D2 ag-2; note: potency is the fitted concentration of half-maximal effect; % of control where 0% means no effect; nearly all actives have a fitted effect of over 70% in size
* = called active by the depositor; ? = inconclusive; . = not tested or not shown. Rows were chosen to be rich in hits. Some 2.4% of all compounds tested hit in one or more screens of this group. Unless noted, calls come from the whole dose curve; as a rule, active = well fitted activation curve with a large enough effect; inconclusive = small, poorly fitted or top-dose-only effect; inactive = flat fitted curve, though single readings scatter.

SMILES	D2 PAM-1	D2 ag-1	D2 antag	D2 ag-2	D2 PAM-2	D3 arrestin ag	D2 ag-3
COc1ccc2[nH]cc(C3N4CC5(C)CN3CC(C)(C4)C5=O)c2c1 (stereo not given)	-14.0	-0.3	-21.8	58.4*	-3.2	2.7%	-2.3%
Cc1ccccc1-c1ccc(/C=C2/SC(N3CCOCC3)=NC2=O)o1	-33.5	48.7*	82.6*	72.6*	?	-5.7%	?
COc1ccc(NC(=O)C2CCCN(CCCc3ccccc3)C2)cc1OCC(C)C (stereo not given)	-26.3	12.6	79.7*	74.5*	-47.3	-11.2%	?
Cc1cc(N2CCN(C)CC2)nc2ccc(NC(=S)NCCN3CCc4ccccc4C3)cc12	-25.0	-0.4	14.5	-0.8	-20.4	.	.
N/C(Cc1ccc([N+](=O)[O-])cc1)=N\OC(=O)Cc1ccc(Cl)cc1	-9.0	3.4	9.7	-0.9	25.6	.	.
COc1cccc(CC(=O)OCC(=O)NC(C)c2ccc(F)cc2)c1 (stereo not given)	0.8	-5.1	-4.3	0.1	-5.6	-0.7%	-0.7%
c1ccc2c3c([nH]c2c1)CCNC3	-26.1	0.7	12.8	20.3	-8.8	23.7%	9.8%
C=CCN1C(=O)CN=C1Nc1cccc(C)c1	.	-3.8	.	.	0.6	.	.
O=c1n(CCCN2CCN(c3cccc(Cl)c3)CC2)nc2ccccn12	-23.2	-4.0	52.4*	40.7*	-25.5	-6.8%	6.8%
COc1ccc(C)cc1NC(=O)CCNS(=O)(=O)c1cccc(C(F)(F)F)c1	-1.9	-0.5	-17.0	0.0	-1.2	.	.
COc1ccccc1NC(=O)C1CCN(S(=O)(=O)c2ccc3c(c2)oc(=O)n3C)CC1	-5.0	.	.	-0.4	.	.	.
Cc1cccc(C(=O)NCC(=O)N2CC=C(c3ccccc3)CC2)c1	-5.1	1.3	-0.1	-0.2	1.1	-0.7%	-0.9%
O=C(NCCCN1CCN(c2cccc(Cl)c2)CC1)C1CCC(=O)N1Cc1ccccc1Cl (stereo not given)	-22.9	2.4	39.8*	50.4*	-48.7	5.9%	?
COC(=O)c1[nH]c2cccc(OC)c2c1NC(=O)CCN1CCC(C(N)=O)CC1	7.9	.	-18.4	-0.4	.	.	.
COc1cccc(NC(=O)C2CCN(S(=O)(=O)c3c(C)noc3/C=C/c3cccs3)CC2)c1	-6.5	.	.	0.2	.	.	.
Cc1cc(=O)c2ccccc2n1Cc1ccccc1	-2.7	-3.9	-2.2	-0.6	-12.5	.	.
COc1nc(N)nc2nc[nH]c12	-3.3	3.9	5.1	0.0	-4.1	.	.
COc1ccccc1NC(=O)c1sc2nc3c(c(C(F)(F)F)c2c1N)CN(C(C)=O)CC3	27.2	.	.	-1.3	.	.	.
O=C(NC1CCN(Cc2ccccc2)CC1)c1ccccc1Cl	-18.8	-3.8	8.6	-1.1	-65.0	.	.
CCOc1ccc(OCC)c(-n2cnnn2)c1	-11.0	.	.	0.1	.	.	.
O=C1N=C(N2CCOCC2)S/C1=C\c1ccc(-c2ccccc2Cl)o1	-15.5	8.5	-8.0	41.6*	-8.6	-0.3%	?
OCCC1CN(C/C=C/c2ccco2)CCN1Cc1ccccc1 (stereo not given)	-7.3	0.1	19.1	12.7	-25.4	4.2%	1.0%
O=C1C2CCCN2C(=O)N1CCCCN1CCN(c2cccc(Cl)c2)CC1 (stereo not given)	-19.1	1.5	79.6*	65.8*	-36.8	17.0%	13.4%
CCOC(=O)CCNC(=O)N1CCN(S(=O)(=O)c2ccc3c(ccn3C)c2)CC1	8.2	.	.	.	.	.	.
CCOc1cc(C(=O)Nc2c(NC)c3ccccc3oc2=O)cc(OCC)c1OCC	-7.6	.	.	-0.9	.	.	.
O=C(c1noc2c1CCCC2)N1CCCC(N2CCN(c3ccccc3F)CC2)C1 (stereo not given)	-13.5	1.7	14.8	41.1*	-20.3	0.7%	6.3%
COc1ccc(CNC(C)CCc2ccccc2)cc1 (stereo not given)	-26.1	3.5	61.5*	64.5*	-24.5	-1.1%	9.7%
COc1ccc(OC)c(-n2c(CN3CCC(C(N)=O)CC3)nc3ccccc3c2=O)c1	-15.3	0.1	4.5	56.5*	3.1	-0.2%	-0.5%

Screening results from PubChem BioAssay.
